# GPR151 activ: activators of human GPR151 | Q8TDV0 | PathHunter beta-arrestin GPR151 cells, luminescence | activation, % at 11.2 µM | 650,000 compounds, 1% hits | AID 1508602; in the data active = activation above about 4.9%;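 note: 0% = median of compound wells and 100% = cells with positive control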
# Target sequence (Q8TDV0 whole entry, looked up): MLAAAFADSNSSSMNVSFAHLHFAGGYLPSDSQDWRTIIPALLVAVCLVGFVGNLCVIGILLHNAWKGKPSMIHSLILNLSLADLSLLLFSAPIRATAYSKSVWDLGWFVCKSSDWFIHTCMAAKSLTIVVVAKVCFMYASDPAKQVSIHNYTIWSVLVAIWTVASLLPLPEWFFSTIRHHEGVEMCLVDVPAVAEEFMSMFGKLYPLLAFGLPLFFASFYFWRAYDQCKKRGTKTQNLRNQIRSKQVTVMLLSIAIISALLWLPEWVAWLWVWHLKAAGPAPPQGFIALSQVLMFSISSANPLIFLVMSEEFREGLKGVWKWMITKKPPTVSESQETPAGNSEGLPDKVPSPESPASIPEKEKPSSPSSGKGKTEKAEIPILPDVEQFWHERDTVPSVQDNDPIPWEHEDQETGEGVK
# TEAD-YAP block: TEAD-YAP interaction inhibition. inhibition, % at 9.12 µM. 640,000 compounds, 1.4% hits. AID 1259422. HEK-TIYL cells, TEAD-Gal4/YAP UAS-luciferase luminescence; in the data active = inhibition above about 32%;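 note: 0% = median of test compound wells and 100% = reference inhibitor wells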
# MITF inh: blocks human microphthalmia-associated transcription factor. inhibition, % at 2.6 µM. O75030. 650,000 compounds, 0.91% hits. AlphaScreen MITF homodimerization, bead proximity signal; in the data active = inhibition above about 50%;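 note: 0% = vehicle wells with protein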
# FBW7 activator: activators of human E3 ligase FBW7. 650,000 compounds, 0.13% hits. Q969H0. AlphaScreen FBW7–phospho-cyclin E peptide binding, activator screen. normalized activity (activation), % at 26.1 µM; in the data active = normalized activity above about 1.9%;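 note: purified mutant Fbw7 with reduced substrate affinity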
# Numbers without * were called inactive. Rows were chosen to be rich in hits. Some 3.4% of all compounds tested hit in one or more screens of this group.
SMILES,GPR151 activ,TEAD-YAP block,MITF inh,FBW7 activator
O=C(CSc1nnc(-c2cccc([N+](=O)[O-])c2)n1-c1ccccc1)Nc1nccs1,0,44*,-8,0
C=CCOC(=O)c1[nH]c2c(c1C)C(=O)CC(c1ccco1)C2 (stereo not drawn),0,51*,12,0
Cc1cc(N2CCOCC2)nc(NCc2ccccc2)n1,1,7,13,0
COc1ccc(C(=O)Nc2cc(C)ccc2O)cc1,-9,44*,-5,0
N#CC1=C(N)n2c(s/c(=C\c3ccccc3C(F)(F)F)c2=O)=C(C#N)C1c1ccccc1C(F)(F)F (stereo not drawn),-2,-2,-8,0
Cc1ccc2c(c1)-c1c(cnn1CC(=O)Nc1ccc3c(C)cc(=O)oc3c1)CO2,-1,49*,13,1
CC(=O)c1cccc(NC(=O)NC(C)c2nc(-c3cccnc3)n[nH]2)c1 (stereo not drawn),1,3,4,0
COc1ccccc1NC(=O)c1cnc(N2CCN(c3ncccn3)CC2)c2ccccc12,1,60*,11,0
COc1cccc(CN(CCN(C)C)C(=O)Nc2ccc(-c3cn[nH]c3)cc2N(C)C)c1,-1,50*,25,0
N#CC1=C(N)N(c2cc(C(F)(F)F)ccc2Cl)C2=C(C(=O)CCC2)C1c1ccccc1 (stereo not drawn),0,0,13,0
CCOC(=O)/C(=N\OC(C)=O)C(=O)c1ccccc1,1,-9,1,0
COc1ccc(CC(=O)Nc2c3c(nn2-c2cccc(Cl)c2)CSC3)cc1OC,1,-4,4,0
CCOC(=O)c1ccc(Nc2c3c(nc4ccccc24)CCC3)cc1,0,42*,-7,0
COC(=O)c1c(NC(=O)c2ccco2)sc(C(=O)Nc2ccc(F)cc2)c1C,0,4,-2,0
O=[N+]([O-])c1c(Cl)cc(O)c2c1C1C=CCC1C(c1ccc(Cl)cc1)N2 (stereo not drawn),1,14,32,0
O=C(Nc1ccc(-c2nc3ccccc3o2)cc1)C1CCN(CCCn2cccn2)CC1,4,78*,-9,0
CN1CCN(c2ncnc3c2sc(=S)n3C)CC1,0,-6,20,0
CC(=O)c1c(C)[nH]c(C(=O)OCC(=O)Nc2cccc(S(=O)(=O)N3CCCC3)c2)c1C,0,33*,6,0
Cc1ccc(CNC(=O)c2oc3ccc(S(=O)(=O)N4CCCC4)cc3c2C)cc1,0,3,-29,0
O=C1NC(=O)N(Cc2ccco2)C(=O)/C1=C\c1ccc(-c2ccc([N+](=O)[O-])cc2)o1,0,-6,75*,0
Brc1cccc(Nc2nc3nonc3nc2NCc2ccco2)c1,0,87*,-4,1
COc1ccc(Cn2c(C)c(C)n3c4c(=O)n(Cc5ccccc5)c(=O)n(C)c4nc23)cc1,2,0,16,0
COc1cc(C(=O)Nc2cccc(C(=O)Nc3cccc4ccccc34)c2)cc(OC)c1OC,2,64*,-8,1
S=C(Nc1ccc(Cl)cc1)Nc1ccccn1,0,-27,1,0
N#CC1=C(N)OC(c2ccccc2)=C(n2cnc([N+](=O)[O-])n2)C1c1ccccc1 (stereo not drawn),2,3,-7,0
SMILES,GPR151 activ,TEAD-YAP block,MITF inh,FBW7 activator
CCOc1cc(C(NC(=O)C(C)C)c2cc([N+](=O)[O-])c3cccnc3c2O)ccc1O (stereo not drawn),1,9,35,-1
CCC1SC(CC)C(=O)N(CC(=O)Nc2ccc(C)cc2C)C1=O (stereo not drawn),0,3,8,0
Cc1ccnc(N2CCC(C(=O)Nc3ccccc3Br)CC2)n1,-1,9,22,2.1*
Cc1ccc(CSC2=NCCN2S(=O)(=O)c2ccc([N+](=O)[O-])cc2)cc1,-2,-2,-5,0
CCN(CC)c1cc(-c2ccccn2)nc(-c2ccccn2)n1,1,86*,113*,-1
CCOc1ccc(N(C(C)C(=O)Nc2ccccc2OCC)S(C)(=O)=O)cc1 (stereo not drawn),0,54*,9,0
Cc1cccc(C)c1-n1c(SCC(=O)c2ccc(Cl)cc2)nc2c(sc(=S)n2CCc2ccccc2)c1=O,0,4,-20,0
COC(=O)c1cc(CNC(=O)c2ccccn2)cc(NC(=O)/C=C/c2ccccc2)c1,0,4,8,0
CC(=O)Nc1cccc(NC(=O)CSc2ccc(-c3nc4ccccc4[nH]3)cn2)c1,-4,40*,-6,0
O=C(N/N=C/c1c(O)ccc2ccccc12)c1ccc[n+](CCO)c1,1,-5,90*,-1
COC(=O)c1cc(-c2ccc(OC)cc2)no1,3,-5,-3,1.9*
COc1ccc2ccccc2c1C(=O)/C=C/c1cccnc1,-1,85*,20,1
C=CCNC(=O)COc1ccc(S(=O)(=O)NC(C)c2ccccc2)cc1Cl (stereo not drawn),2,0,0,0
NC(=O)c1ccccc1Nc1ccnc(Nc2ccc(N3CCOCC3)cc2F)c1,0,38*,-7,0
Clc1cccc(-c2cnn3c(NCc4cccs4)ccnc23)c1,0,-35,-10,0
CN1CCN(Cc2cc([N+](=O)[O-])c3cccnc3c2O)CC1,0,7,76*,0
O=C(Cn1cc(C(=O)c2ccc(F)cc2)c(=O)c2ccccc21)Nc1ccc2c(c1)OCO2,0,-6,2,0
O=C1N/C(=C/c2ccc3c(c2)OCO3)C(=O)N1c1cccc(Cl)c1,0,2,16,0
Cc1ccc(C2/C(=C(\O)c3ccc(Br)cc3)C(=O)C(=O)N2CCO)cc1 (stereo not drawn),0,-2,2,0
N#Cc1c(-c2ccccc2)cc(-c2ccccc2)nc1SCc1ccc(Cl)c(Cl)c1,0,-8,5,0
COc1cc(C(=O)N/N=C(\C)c2ccccc2)cc(OC)c1OC,1,61*,7,0
O=C(Nc1cnn(C23CC4CC(CC(C4)C2)C3)c1)c1cnn2cc(Br)cnc12,-1,3,37,0
Cc1ccccc1SCC(=O)NNC(=O)CCN1CCN(c2ccccc2)CC1,4,15,7,0
CC(=O)Nc1cccc(-c2cnc3c(N4CCN(C(=O)c5ccco5)CC4)nccn23)c1,-5,93*,-9,0
O=C(COc1ccc(Cl)cc1)Nc1ccc(-c2cn3ccsc3n2)cc1,-1,-3,-7,0
SMILES,GPR151 activ,TEAD-YAP block,MITF inh,FBW7 activator
CCOC(=O)c1c(NC(=O)COc2c(C)cc(Cl)cc2Cl)sc2c1CCCC2,0,0,-5,0
COc1ccc(C(=O)c2ccc(Br)c([N+](=O)[O-])c2)cc1,0,64*,35,0
CC(C)NC(=O)Cn1nc2c3ccccc3nc(C3CC3)n2c1=O,2,-1,4,0
CC1=C(C#N)C(c2cc(Cl)ccc2OC(F)F)C(C#N)=C(C)N1,-1,44*,-5,0
O=C(Nc1ccc(-c2ncnc3[nH]ccc23)cc1)C1COc2ccccc2O1 (stereo not drawn),-1,52*,23,1
Cc1cccc(-c2noc(CNC(=O)CCc3ccccc3)n2)c1,-1,-2,9,0
CCCOCc1cc(CN2CCCCC2)c(O)c2ncccc12,4,71*,106*,-1

# Screening data as filed in PubChem BioAssay.
